Laboratory results published in PubChem BioAssay AID488922 (Johns Hopkins Ion Channel Center, 2010).
Among all 310,000 compounds or so, about 3,800 (1.2%) were called active.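 The calls were made as follows: active = ratio B-score over 3 SD below the library mean, with starting fluorescence within 5 SD of its mean; inactive = the rest, inconclusive results apart.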 For the sample, actives were picked, then their nearest neighbours and some compounds at random.

Target: Potassium channel subfamily K member 9 (Homo sapiens) (UniProt Q9NPC2)
Assay: KCNK9 potassium channel inhibitors, primary screen, HEK293 cells, thallium flux (AID 488922);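 as to B-score: negative B-score means less thallium flux so channel inhibition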
Conditions: HEK293 KCNK9, FluxOR thallium flux fluorescence, at 10 µM; active compounds read low

Potassium channel subfamily K member 9 (Homo sapiens), sequence (Q9NPC2 whole entry, looked up): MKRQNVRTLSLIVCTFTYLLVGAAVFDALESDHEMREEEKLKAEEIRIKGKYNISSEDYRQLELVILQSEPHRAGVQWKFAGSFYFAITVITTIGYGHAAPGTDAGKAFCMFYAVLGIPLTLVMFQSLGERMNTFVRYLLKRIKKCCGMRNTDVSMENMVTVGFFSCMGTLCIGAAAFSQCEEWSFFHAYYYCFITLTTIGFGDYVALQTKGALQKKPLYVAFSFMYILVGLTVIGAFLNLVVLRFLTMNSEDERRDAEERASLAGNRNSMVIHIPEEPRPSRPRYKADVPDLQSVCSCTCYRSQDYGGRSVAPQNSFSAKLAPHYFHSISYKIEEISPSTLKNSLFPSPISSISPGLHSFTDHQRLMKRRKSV

| Structure (SMILES) | B-score |
| --- | --- |
| Cc1nonc1NC(=O)c1oc2ccccc2c1C | inactive |
| COc1cc(C(=O)NCC(=O)N2CC=C(c3ccccc3)CC2)cc(OC)c1OC | inactive |
| COc1ccc(CN(C)C(=O)CC(c2ccccc2)c2ccccc2)cc1 | inactive |
| Cc1cccc(C(=O)NCc2nnc(SC(C)C(=O)Nc3nnc(C)s3)n2C)c1 (configuration not stated) | inactive |
| Cc1ccc(C2CC(=O)NC(SCC(=O)OCc3ccccc3)=C2C#N)o1 (configuration not stated) | inactive |
| CCCNC(=O)CN(Cc1ccccc1F)S(=O)(=O)c1ccc(C)cc1 | inactive |
| O=C(NCc1ccco1)c1nc(-c2ccccc2)n(-c2ccccc2)n1 | inactive |
| CCOC(=O)Cc1csc(SCC(=O)NC(C)C23CC4CC(CC(C4)C2)C3)n1 (configuration not stated) | inactive |
| Cc1cccc(C)c1NC(=O)c1ccc(CN2CCc3ccccc3C2)cc1 | inactive |
| Cc1ccc(NC(=O)CC2C(=O)N(Cc3ccccc3)C(=S)N2NC(=O)c2cccc(F)c2)c(C)c1 (configuration not stated) | inactive |
| O=[N+]([O-])c1c(NCCO)cc(Sc2nc3ccccc3s2)c2nonc12 | inactive |
| N#CCOc1ccc(C2=NO[C@@H]3[C@@H]4C[C@@H]([C@H]5C(=O)N(c6ccc7c(c6)OCO7)C(=O)[C@@H]45)[C@H]23)cc1 | inactive |
| CCC1=NN(C(=O)Cc2ccc([N+](=O)[O-])cc2)C(O)(c2ccc(Br)cc2)C1 (configuration not stated) | -9.93 (active) |
| CC(=O)Nc1ccc(OCCC[n+]2cccc(C(=O)[O-])c2)cc1 | inactive |
| C[C@@H]1O[C@@H](OC[C@H]2O[C@@H](Oc3c(-c4ccc(O)cc4)oc4cc(O)cc(O)c4c3=O)[C@H](O)[C@@H](O)[C@@H]2O)[C@H](O)[C@H](O)[C@H]1O | inactive |
| COc1ccc(C)cc1NC(=O)C(Sc1ccccc1)c1ccccc1 (configuration not stated) | -8.19 (active) |
| CCSc1nsc(NC(=O)Nc2cccc(C(C)=O)c2)n1 | inactive |
| CCc1cc2c(=O)n(-c3ccccc3)c(SCC(=O)O)nc2s1 | inactive |
| CCOc1ccc(/C=N/NC(=O)C(C)Sc2ccccn2)cc1OCC (configuration not stated) | inactive |
| COc1ccc(N2CCN(C3CCCCC3NS(=O)(=O)c3ccccc3)CC2)cc1 (configuration not stated) | inactive |
| COc1cccc(NC(=S)N(CCc2c(C)[nH]c3ccccc23)Cc2ccco2)c1 | -9.04 (active) |
| COc1ccc(CCNC(=O)c2ccccc2OCc2ccccc2)cc1 | -8.98 (active) |

| Structure (SMILES) | B-score |
| --- | --- |
| CCOc1ccc2[nH]c(=O)c(CN(Cc3nnnn3Cc3ccccc3)CC3CCCO3)cc2c1 (configuration not stated) | inactive |
| O=C(Nc1ccc(Cl)c(Cl)c1)N1CC=C(c2ccccc2)CC1 | -8.34 (active) |
| O=C(NC(=S)Nc1ccc(Cl)cc1Cl)C1CC1 | inactive |
| Cc1ccc(NS(=O)(=O)c2ccc(-c3ccc(=O)[nH]n3)o2)c(C)c1 | inactive |
| O=C(CNC(=O)c1cccnc1)N/N=C/c1cc(Br)c(O)c(Br)c1 | inactive |
| Cc1ccc(-c2csc(-c3c[nH]c4ccccc34)n2)cc1 | inactive |
| Cc1ccc(CN(N=Nc2nonc2N)c2nonc2N)c(C)c1 | -10.2 (active) |
| CC1(C)CC(=O)C(C2c3ccccc3S(=O)(=O)c3ccccc32)C(=O)C1 | inactive |
| O=C(COC(=O)c1ncc(Cl)c(Cl)c1Cl)NC1CCS(=O)(=O)C1 (configuration not stated) | inactive |
| O=C(Nc1ccc(Oc2ccccc2)cc1)c1ccco1 | -10.1 (active) |
| CN(C(=O)CSc1nc(C2CC2)nc2ccccc12)c1nc(-c2ccccc2)cs1 | inactive |
| O=C(COC(=O)c1ccccc1SCC(=O)NC1CCCCC1)NC1CCCCC1 | inactive |
| COc1cc(C(=O)NCC2(c3ccccc3)CCCC2)ccc1OC(C)C | inactive |
| COc1ccc(Nc2ncnc3sc(C)cc23)cc1 | inactive |
| CN(CC(=O)Nc1cccc(F)c1)C(=O)C1=COCCO1 | inactive |
| Cc1nc(-c2ccc(F)cc2)c(CC(=O)Nc2cc(S(=O)(=O)N3CCCCC3)ccc2C)s1 | inactive |
| CC(C)N(C(=O)CSc1nc(COc2ccccc2)nc2ccccc12)C(C)C | -17.1 (active) |
| O=C(Cn1nnc(N2CCCCC2)n1)c1ccc(Cl)c(Cl)c1 | inactive |
| CCC(c1nnnn1Cc1ccco1)N(CCc1ccccc1)Cc1cc2cccc(C)c2[nH]c1=O (configuration not stated) | -8.62 (active) |
| O=C(CN1C(=O)/C(=C\c2ccccc2F)SC1=S)Nc1nc2ccccc2s1 | -7.2 (active) |
| CCCc1nc2c(c(=O)c3ccccc3n2C)c(=O)n1-c1cc(C)cc(C)c1 | inactive |
| COc1ccc(NC(=O)CN(C)C(=O)CC2CCCCC2)cc1 | inactive |

| Structure (SMILES) | B-score |
| --- | --- |
| O=C(Nc1cc(Cl)cc(Cl)c1)C(NCCCO)c1ccccc1 (configuration not stated) | -8.3 (active) |
| COc1ccc(OC)c(C(c2nnnn2C(C)(C)C)N2CCc3ccccc3C2)c1 (configuration not stated) | inactive |
| Cc1csc(=Nc2ccccc2)n1CCO | inactive |
| Cc1c(C(=O)NCCCc2ccccc2)cccc1[N+](=O)[O-] | inactive |
| COc1ccc(C(=O)Nc2ccccc2C(=O)NCc2ccco2)cc1 | inactive |
| CN(CC(=O)Nc1ccc(F)cc1)CC(=O)Nc1ccc(Cl)c(S(=O)(=O)N2CCOCC2)c1 | inactive |
| C=CCOc1ccc(C(=O)Nc2ccccc2C(=O)N2CCCC2)cc1 | inactive |
| CC1Cc2ccccc2N1S(=O)(=O)c1c(N)n(C)c(=O)n(C)c1=O (configuration not stated) | inactive |
| CSc1ccc(/C=C/C(=O)NC23CC4CC(CC(C4)C2)C3)cc1 | inactive |
| CCOc1cc(C)c(Cl)cc1S(=O)(=O)n1nnc2ccccc21 | inactive |
| O=C(CN1C(=O)/C(=C/c2ccccc2F)Sc2ccccc21)NCc1cccnc1 | inactive |
| CS(=O)(=O)n1nc(-c2ccccc2)nc1NCc1ccco1 | inactive |
| CCOc1ccccc1NC(=S)N1CCN(c2cccc(C)c2C)CC1 | -6.79 (active) |
| COCCN(Cc1nc(-c2ccc(C(F)(F)F)cc2)no1)C(C)C | inactive |
| Cc1cc(Oc2ccc(Cl)cc2)nc(SCC(=O)c2ccccc2)n1 | -11.2 (active) |
| Cc1ccc(CCNC(=O)c2ccc3nc4ccccc4c(=O)n3c2)cc1 | inactive |
| CC1(c2ccccc2)CC(C)(C)N(C(=O)c2cc([N+](=O)[O-])cc([N+](=O)[O-])c2)c2ccccc21 (configuration not stated) | inactive |
| O=[N+]([O-])/C=C1\CCCCCN1 | inactive |
| Cc1ccc(N2C(=O)C(NC(=O)c3c(F)cccc3F)(C(F)(F)F)C3=C2CC(C)(C)CC3=O)cc1 (configuration not stated) | inactive |
| COC(=O)c1ccc(C(NC(=O)OCc2ccccc2)/C(F)=C/[C@@H](C)C(=O)O)cc1 (some centres not stated) | inactive |
| O=C(Nc1ccccc1)O/N=C1/CCCc2occc21 | inactive |
| CN(C(=O)CCN1C(=O)/C(=C/c2ccccc2F)SC1=S)C1CCS(=O)(=O)C1 (configuration not stated) | inactive |

| Structure (SMILES) | B-score |
| --- | --- |
| Fc1ccc(/C=N/Nc2nc(-c3cccnc3)nc3ccccc23)cc1 | inactive |
| Cc1ccc(C2NC(C(=O)O)CS2)cc1 (configuration not stated) | inactive |
| CCOC(=O)C1CCCN(S(=O)(=O)c2ccc(-n3cnnn3)c(C)c2)C1 (configuration not stated) | inactive |
| O=C(O)/C=C/C(=O)NNc1ccc([N+](=O)[O-])cc1 | inactive |
| O=C(Nc1ccc(Br)c2cccnc12)c1ccc(Cn2cc([N+](=O)[O-])cn2)o1 | -12.7 (active) |
| Cc1ccccc1NC(=O)Nc1ccccc1N1CCCCC1 | inactive |
| CC1(C)CC(=O)c2c(n(S(=O)(=O)c3ccccc3)c3ccc(NS(=O)(=O)c4ccccc4)cc23)C1 | inactive |
| Cc1scc(C(=O)NNC(=S)NCc2ccccc2)c1C | inactive |
| O=C(NCCCO)/C(=C\C=C\c1ccccc1)NC(=O)c1ccccc1Cl | inactive |
| CN(Cc1ccccn1)Cc1nc(-c2ccc(Cl)cc2)no1 | inactive |
| CNC(=S)N1N=C(c2ccccc2)CC1c1ccc(Br)cc1 (configuration not stated) | inactive |
| CC(=O)Nc1ccc(S(=O)(=O)NNC(=O)CCc2ccccc2)cc1 | inactive |
| CC(C)(C)SCCSC1=CC(=O)CC(c2ccccc2)C1 (configuration not stated) | inactive |
| COc1ccc([N+](=O)[O-])cc1-c1nc2ccccc2nc1-c1ccccc1 | -9.17 (active) |
| c1ccc(C2=Nc3cccc4cccc(c34)N2)cc1 | inactive |
| COc1ccc(-c2csc(NC(=O)COC(=O)c3ccc(Br)o3)n2)cc1 | inactive |
| C/C(=N\NC(=O)CCn1nc(C)cc1C)C(C)(C)C | inactive |
| C=CCOc1ccc(/C=N/NC(=O)C(C)Sc2ccccn2)cc1OCC (configuration not stated) | -8.3 (active) |
| COc1ccccc1N1CCN(c2ccc([N+](=O)[O-])nc2)CC1 | inactive |
| COc1cc(Cl)c(C)cc1NC(=O)CSc1nnc(-c2cccnc2)n1Cc1ccco1 | inactive |
| COc1ccc(C2Nc3ccccc3C(=O)N2c2ccc(Cl)cc2)cc1Cn1cc([N+](=O)[O-])cn1 (configuration not stated) | -7.96 (active) |
| CC1(c2cccc([N+](=O)[O-])c2)CC(C)(C)N(C(=O)c2ccccc2)c2ccccc21 (configuration not stated) | -7.5 (active) |

| Structure (SMILES) | B-score |
| --- | --- |
| C/C=N/NC(=O)CCCC(=O)N/N=C/C | inactive |
| Cc1ccc(S(=O)(=O)/N=C(/NC(=S)Nc2c(C)n(C)n(-c3ccccc3)c2=O)c2ccccc2)cc1 | inactive |
| COC(=O)COc1ccc2c(=O)c(Oc3ccccc3Br)coc2c1 | inactive |
| Cc1cc(SCc2c(F)cccc2Cl)nc(=O)[nH]1 | inactive |
| COc1ccc(/C=N/NC(=O)c2ccccc2)cc1OS(=O)(=O)c1ccccc1 | inactive |
| O=S(=O)(NC1CCCCC1N1CCCCC1)c1ccc(Cl)cc1 (configuration not stated) | inactive |
| COc1ccc(-c2cnc(SCCNC(=O)c3ccc4c(c3)OCO4)[nH]2)cc1 | inactive |
| CCC1CCCCN1C(=O)Nc1cccc(NC(=O)N2CCCCC2CC)c1 (configuration not stated) | -7.72 (active) |
| Cc1nc2ccccc2c(=O)n1NC(=O)c1ccc(Cl)c([N+](=O)[O-])c1 | inactive |
| CCC(=O)N1CCN(c2ccccc2NC(=O)COc2cccc(C)c2C)CC1 | inactive |
| O=C(CNC(=O)c1ccc(F)cc1)c1ccccc1 | inactive |
| O=S(=O)(NC1CCCCC1N1CCN(c2ccccc2F)CC1)c1ccccc1 (configuration not stated) | -7.59 (active) |
| Cc1ccc2nc(SCC(=O)N3CCN(c4ccccc4)CC3)nc(=O)n2c1 | inactive |
| CN(C)c1ccc(/C=N\S(=O)(=O)c2ccccc2)cc1 | inactive |
| Cc1cccc(N2CCN(C(c3ccc(N(C)C)cc3)c3nnnn3C(C)(C)C)CC2)c1C (configuration not stated) | -7.3 (active) |
| COc1ccccc1N1CCN(Cc2cc(OC)c3c(c2)OCO3)CC1 | inactive |
| COc1ccc(COC(=O)NC(C(=O)O)c2ccccc2)cc1 (configuration not stated) | inactive |
| Cc1ccc(S(=O)(=O)N(CC(=O)Nc2cccnc2)c2ccc(Br)cc2)cc1 | inactive |
| CCOc1ccc(-n2c(SCC(=O)NC3CCS(=O)(=O)C3)nnc2-c2cccnc2)cc1 (configuration not stated) | inactive |
